In the library only some 3.9% were active in any assay of this set; here they are far more common.
CASP6 VEID inh: caspase-6 (human) enzyme inhibition | inhibition, % at 12.5 µM | P55212 | AID 686996 | purified caspase-6, Z-VEID-R110 cleavage fluorescence | hit rate 0.53% among 350,000;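 active = mean inhibition across replicates at least about 35%, with every replicate also reaching that limit, limit read from the data; inconclusive = only one of the two criteria met; inactive = neither criterion met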;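 note: 0% = median of neutral control wells and 100% = no fluorescence left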
Glyco luc inh: N-linked glycosylation inhibition. D54 ERlucT glycosylation luciferase reporter, 24 h; percent of 100 nM tunicamycin response. reporter increase, % at 12.5 µM. hit rate 0.23% among 360,000. AID 588692;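 active = mean luciferase reporter signal, scaled so untreated is 0 and the glycosylation-blocking control 100, at or above a set limit in every replicate; inconclusive = mean reaches the limit but not every replicate does; inactive = mean below the limit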;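 note: luciferase carries N-glycosylation sites so blocking glycosylation raises the light; 0% = median of neutral control wells and 100% = median of 100 nM tunicamycin wells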
SUMO Mot1 rescue: blocks SUMOylation pathway, rescuing yeast Mot1-301 growth | S. cerevisiae Mot1-301 growth rescue, ATP luminescence, 38.5C; percent above DMSO median, 100 means doubled | growth rescue, % at 18.8 µM | hit rate 1% among 320,000 | AID 2716;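 active = every valid replicate shows activation above 250% relative to neutral control wells; inactive = the rest, any valid replicate at or below 250%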;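 note: OY570 slx delta 5 strain wells were the positive control but not used for scaling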
CDK5 p35 inh: blocks human CDK5/p35 kinase activity; Q00535+Q15078; Recombinant CDK5/p35, ADP-Glo luminescence, 60 min; inhibition, % at 10 µM; hit rate 0.01% among 330,000;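 active = highest replicate inhibition of at least 50% and at least 75% of replicates reaching 50%; inconclusive = only one of the two criteria met; inactive = both criteria failed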;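 note: plate controls were DMSO neutral control for no effect and GW8510 at 10 µM for full effect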
NSD2 inh: NSD2 (human) methyltransferase inhibition; O96028; NSD2 peptide methylation, AlphaScreen, 120 min; inhibition, % at 12.5 µM; hit rate 0.54% among 310,000; AID 743445; in the data active = inhibition above about 50%
Target sequence (O96028 whole entry, looked up): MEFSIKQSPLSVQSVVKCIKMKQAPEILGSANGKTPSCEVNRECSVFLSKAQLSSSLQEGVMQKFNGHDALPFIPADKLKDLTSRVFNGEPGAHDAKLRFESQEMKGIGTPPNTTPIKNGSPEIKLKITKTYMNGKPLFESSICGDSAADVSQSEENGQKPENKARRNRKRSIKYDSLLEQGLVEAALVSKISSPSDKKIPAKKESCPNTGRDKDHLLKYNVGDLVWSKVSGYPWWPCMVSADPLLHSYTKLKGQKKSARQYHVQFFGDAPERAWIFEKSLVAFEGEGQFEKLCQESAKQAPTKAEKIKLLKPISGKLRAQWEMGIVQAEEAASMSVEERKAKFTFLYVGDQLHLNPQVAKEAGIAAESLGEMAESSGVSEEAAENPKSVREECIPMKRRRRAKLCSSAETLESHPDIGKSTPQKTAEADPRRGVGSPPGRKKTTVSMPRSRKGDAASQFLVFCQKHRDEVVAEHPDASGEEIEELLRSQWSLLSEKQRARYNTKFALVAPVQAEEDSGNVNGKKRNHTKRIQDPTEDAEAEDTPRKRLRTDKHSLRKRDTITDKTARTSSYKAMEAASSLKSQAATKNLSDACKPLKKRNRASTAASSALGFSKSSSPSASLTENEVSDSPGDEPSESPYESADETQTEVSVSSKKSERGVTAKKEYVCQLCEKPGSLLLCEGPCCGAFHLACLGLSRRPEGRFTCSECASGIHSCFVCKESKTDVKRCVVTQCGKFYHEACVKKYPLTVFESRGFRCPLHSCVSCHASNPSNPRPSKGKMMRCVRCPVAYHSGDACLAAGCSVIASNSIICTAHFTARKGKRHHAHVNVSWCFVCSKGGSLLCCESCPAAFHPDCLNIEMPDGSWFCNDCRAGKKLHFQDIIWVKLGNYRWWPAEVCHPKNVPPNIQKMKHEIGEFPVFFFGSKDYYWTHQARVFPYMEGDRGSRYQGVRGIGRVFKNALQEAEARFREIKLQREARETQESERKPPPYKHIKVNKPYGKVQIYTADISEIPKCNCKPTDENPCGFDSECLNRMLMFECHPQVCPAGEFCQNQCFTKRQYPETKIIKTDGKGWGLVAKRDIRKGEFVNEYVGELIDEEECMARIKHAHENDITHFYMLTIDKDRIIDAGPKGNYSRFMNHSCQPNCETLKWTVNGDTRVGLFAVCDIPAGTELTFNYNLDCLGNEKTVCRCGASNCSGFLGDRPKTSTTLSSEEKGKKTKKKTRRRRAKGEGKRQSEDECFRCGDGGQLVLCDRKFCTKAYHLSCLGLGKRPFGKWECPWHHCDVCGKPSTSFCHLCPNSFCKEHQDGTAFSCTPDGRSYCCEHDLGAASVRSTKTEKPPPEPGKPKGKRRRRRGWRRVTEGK
ALR H2O2 inh: human ALR oxidase inhibition via reduced H2O2; purified ALR, DTT oxidation, H2O2 HRP-luminol luminescence; P55789; AID 485317; inhibition, % (no concentration beside the values); hit rate 3.8% among 290,000;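 active = mean replicate inhibition above about 79%, with every replicate also reaching it, limit read from the data; inconclusive = only one of the two criteria met; inactive = mean below limit and not every replicate reaching it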
Numbers without * were called inactive; ? = inconclusive; . = no result given.

SMILES | CASP6 VEID inh | Glyco luc inh | SUMO Mot1 rescue | CDK5 p35 inh | NSD2 inh | ALR H2O2 inh
Cc1cc(=O)c2c(o1)C(=O)c1occc1C2=O | 91.6* | 5.7 | . | -1.8 | 138.6* | .
CC(C)n1c(NCc2cccs2)nc2ccccc21 | . | -1.9 | -1.1 | 1.2 | 4.0 | 97.6*
CC1(OC(=O)CCc2ccccc2)C(=O)C=C2C=C(c3ccc(C#N)cc3)N(CCN3CCOCC3)C=C2C1=O (stereo unspecified) | 11.5 | 1.5 | -19.3 | 1.9 | . | -15.7
O=C(Cn1ccccc1=S)c1ccc(Cl)c(Cl)c1 | -1.8 | 0.0 | 35.3 | . | 22.7 | 24.0
CCN(CC)S(=O)(=O)c1ccc(N/N=C/c2ccc(O)cc2)nc1 | 2.8 | -1.7 | -5.8 | 2.3 | 4.6 | 99.4*
O=C(Cc1ccccc1)N1CCN(S(=O)(=O)c2cccc([N+](=O)[O-])c2)CC1 | -0.7 | 2.1 | 122.9 | 1.1 | 6.7 | 1.0
O=C(Nc1nc(-c2cccs2)cs1)c1ccc(Cl)s1 | 2.9 | -6.9 | 42.2 | 1.3 | . | 97.5*
Cc1noc(C)c1S(=O)(=O)Nc1ccc2c(c1)C(=O)N([C@H](C)CO)C[C@H](C)[C@H](CN(C)S(=O)(=O)c1ccc(F)cc1)O2 | 0.2 | . | . | . | . | .
C[C@@H]1CN([C@H](C)CO)C(=O)Cc2cc(NC(=O)Cc3ccccc3)ccc2O[C@@H]1CN(C)Cc1ccc(C(=O)O)cc1 | 1.6 | . | . | . | . | .
Cc1cc(NC(=O)C(C)SCC(=O)O)no1 (stereo unspecified) | -0.4 | 0.7 | -27.0 | -0.8 | -1.6 | -14.5
BrC(=C\c1ccccc1)/C=N/Nc1nc(N2CCOCC2)nc(N2CCOCC2)n1 | -0.6 | 2.9 | -24.9 | -0.8 | 1.0 | 0.5
O=C(c1ncn(Cc2ccccc2)c1C(=O)N1CCN(c2ccccc2)CC1)N1CCN(c2ccccc2)CC1 | 0.2 | 49.6* | 37.4 | 0.8 | . | 20.7
CC(/C=N/NC(=O)c1cc(-c2ccc(C)s2)[nH]n1)=C\c1ccccc1 | 0.0 | 26.6* | -1.3 | -0.6 | 4.3 | -1.7
N/C(=N\OC(=O)Cc1ccc([N+](=O)[O-])cc1)c1ccc([N+](=O)[O-])cc1 | -0.9 | 5.0 | 4.2 | 1.6 | -2.4 | 97.3*
COc1ccc(S(=O)(=O)Nc2ccc3c(c2)C(=O)N([C@H](C)CO)C[C@H](C)[C@H](CN(C)C(=O)c2ccccc2)OCCCC[C@@H](C)O3)cc1 | -4.4 | . | . | . | . | .
Cn1c(NCc2ccccc2O)nc2ccccc21 | -3.5 | -0.2 | -8.4 | 0.2 | -2.1 | 59.5
CCN1C(=O)c2cccc3c(S(=O)(=O)Nc4ccccc4)ccc1c23 | . | 50.7* | -10.3 | 0.7 | -8.0 | -18.9
COc1ccc(NC(=O)c2ccc([N+](=O)[O-])o2)cc1 | 0.0 | 30.9* | 226.3 | 1.1 | 4.4 | -27.2
CCN(CC)c1ccc(/C=N/NC(=O)c2cccc(N3CCCC3=O)c2)cc1 | -0.2 | -1.1 | -23.4 | -2.4 | -6.0 | 96.6*
COc1ccccc1N1CCN(/N=C/c2cc(OC)c(O)c(OC)c2)CC1 | -0.1 | -1.0 | 213.0 | -2.3 | 4.2 | 98.8*
CCc1nc(NCc2ccco2)c2oc3ccccc3c2n1 | . | 0.4 | 9.5 | 0.2 | 2.6 | 88.0*
COc1ccc(-c2cn(CC[C@@H]3CC[C@@H](NC(=O)Nc4ccc(F)cc4)[C@@H](CO)O3)nn2)cc1 | 3.1 | . | . | . | . | .
COC(=O)c1ccc(C2C(C(=O)c3ccco3)=C(O)C(=O)N2c2cc(C)on2)cc1 (stereo unspecified) | 10.4 | 2.0 | 3.8 | -1.2 | 1.4 | 18.1
C[C@H]1CN([C@@H](C)CO)C(=O)c2cccc(NS(=O)(=O)c3cn(C)cn3)c2O[C@H]1CN(C)S(=O)(=O)c1cccs1 | -1.1 | . | . | . | . | .
CC(=O)C1=C(O)C(=O)N(c2ccc(Br)cn2)C1c1cccc([N+](=O)[O-])c1 (stereo unspecified) | -1.3 | 0.2 | 2.9 | -2.8 | 1.5 | 89.1*
SMILES | CASP6 VEID inh | Glyco luc inh | SUMO Mot1 rescue | CDK5 p35 inh | NSD2 inh | ALR H2O2 inh
C[C@@H]1CN([C@@H](C)CO)C(=O)c2cccc(NS(=O)(=O)c3cccs3)c2O[C@@H]1CN(C)S(=O)(=O)c1cccs1 | 2.0 | . | . | . | . | .
O=C(NCCc1ccccc1)C1CCCN(c2ncnc3c2nc2n3CCCCC2)C1 (stereo unspecified) | -2.2 | 4.4 | 6.5 | . | -2.2 | -2.1
CN(C)c1ccc(/C=C(/NC(=O)c2ccccc2)C(=O)NCCCn2ccnc2)cc1 | . | 1.9 | -20.7 | -0.9 | 1.5 | 98.9*
O=S(=O)(Nc1nc2ccccc2nc1NCC1CCCO1)c1cccc(Cl)c1 (stereo unspecified) | -0.1 | 0.5 | -3.2 | 4.1 | -1.1 | 87.3*
COCC#Cc1cnc2c(c1)C(=O)N([C@@H](C)CO)C[C@@H](C)[C@@H](CN(C)Cc1ccccc1F)O2 | 0.4 | . | . | . | . | .
Cc1noc(C)c1NC(=O)Nc1ccc2c(c1)CC(=O)N([C@H](C)CO)C[C@@H](C)[C@H](CN(C)Cc1ccc(-c3ccccc3)cc1)O2 | -1.3 | . | . | . | . | .
CCc1nc2ccc(C(=O)N3CCc4ccccc4C3)cc2nc1CC | . | . | . | . | -1.0 | .
CC=Cc1ccc2n(c1=O)C[C@@H]1[C@@H](CO)[C@H](C(=O)NCc3ccccc3F)N(S(C)(=O)=O)[C@H]21 (mixture of isomers) | 1.7 | . | . | . | . | .
CCc1ccc(-c2csc3[n+]2CCN3C(C)=O)cc1 | . | 1.3 | -10.1 | -0.6 | 8.2 | 98.9*
COc1ccc(-c2csc3nc(-c4cccnc4)nc(Cl)c23)cc1OC | 1.2 | 0.5 | -3.8 | 0.2 | 1.0 | 97.6*
CN(C)CC(=O)Nc1ccc2c(c1)[C@@H]1C[C@@H](CC(=O)N(C)C)O[C@H](CO)[C@@H]1O2 | -1.4 | . | . | . | . | .
CC(C)c1ccc(NC2CCCN(C(=O)c3ccccc3-c3ncc[nH]3)C2)cc1 (stereo unspecified) | 0.9 | -0.5 | -6.3 | -0.5 | 13.6 | 87.5*
N#C[C@@H]1[C@@H](c2ccccc2-c2cccc(F)c2)[C@H](CO)N1C(=O)NC1CCCC1 | -2.8 | . | . | . | . | .
Cc1ccc(-c2ccc(/C=N/n3cnnc3)o2)cc1Cl | . | -1.0 | 19.8 | 0.8 | 2.6 | -15.0
O=C(O)C[C@H]1C[C@@H]2c3cc(NC(=O)c4ccc5c(c4)OCO5)ccc3O[C@@H]2[C@@H](CO)O1 | -1.1 | . | . | . | . | .
COc1ccc(C(=O)/C=C/c2ccc(OC)c(O)c2)c(F)c1 | . | 54.7* | 3.5 | 2.3 | 13.6 | 65.7
Cc1c(CCC(=O)O)c(=O)oc2cc3occ(-c4ccc(F)cc4)c3cc12 | . | 1.7 | 8.3 | 3.3 | 2.5 | 97.5*
Nc1ccccc1N=Nc1ccccc1N | -1.7 | -2.6 | 2.6 | 0.8 | . | 87.5*
CCOC(=O)/C=C/S(=O)(=O)c1ccc(NC(C)=O)cc1 | . | -14.3 | 28.1 | 1.5 | 3.3 | 98.1*
COc1ccc(N2CCN(C(=O)c3cccc(NC4=NC5CS(=O)(=O)CC5S4)c3)CC2)cc1 (stereo unspecified) | -1.4 | 1.1 | -7.2 | -0.7 | 6.0 | 93.3*
Cc1ccc(-c2nc(CS(=O)CC(=O)NCCCc3ccccc3)c(C)o2)cc1 (stereo unspecified) | -7.0 | 1.7 | 7.3 | . | -0.8 | 98.2*
CC=Cc1ccc2n(c1=O)C[C@@H]1[C@@H](CO)[C@H](C(=O)NCC3CCCCC3)N(C(C)=O)[C@H]21 (mixture of isomers) | -1.4 | . | . | . | . | .
